Screens as filed in PubChem.
Shiga toxin inh = A qHTS for Small Molecule Inhibitors of Shiga Toxin | Vero cells, Shiga toxin protein synthesis inhibition reporter | inhibition, % at 38.7 µM | actives 9.2% (n = 290,000); in the data active = inhibition mostly above about 28%, no sharp cut-off; inactive = mostly below about 43%; also: 0% is about no effect
Pf growth 48h = Primary qHTS for delayed death inhibitors of the malarial parasite plastid, 48 hour incubation; P. falciparum luciferase growth in erythrocytes, 48 h; Potency, µM (top dose mostly 28.7 µM), for the others: top-dose activity change, negative = inhibition, hits mostly inhibitors; actives 5.9% (n = 310,000); AID 504832, 2011; also: potency is read from the fitted curve at half-maximal effect; % is scaled to controls: 0 for no effect and ±100 for the full control effect
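First compound was added to culture medium, then infected red cells at 0.1% parasitemia and 2% hematocrit (final). After incubation at 37 C under 5% CO2, luciferase detection reagent was dispensed and light output recorded.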
CHX counter = Cycloheximide Counterscreen for Small Molecule Inhibitors of Shiga Toxin; actives 12% (n = 300,000); cell reporter, cycloheximide protein synthesis inhibition counterscreen; AID 2314, 2010; max response, %; in the data active = max response mostly above about 13%, no sharp cut-off; inactive = mostly below about 14%; also: read at 38.3 µM for the half of the compounds with a filed dose; 0% is about no effect
Pf growth 96h = Primary qHTS for delayed death inhibitors of the malarial parasite plastid, 96 hour incubation. P. falciparum luciferase reporter growth, 96 h. Potency, µM (top dose mostly 28.7 µM), without a hit: at the highest dose activity change, negative = inhibition, hits mostly inhibitors. actives 6.9% (n = 320,000). AID 504834, 2011; also: potency is read from the fitted curve at half-maximal effect; % is scaled to controls: 0 for no effect and ±100 for the full control effect
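Erythrocytes infected with luciferase-expressing P. falciparum were dispensed at 2% hematocrit and 0.05% parasitemia (final), then incubated with compounds 96 hours at 37 C in 5% CO2. Luminescence after detection reagent addition reported growth.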
LmPK inhibitor = qHTS Assay for Inhibitors of Leishmania Mexicana Pyruvate Kinase (LmPK) | Q27686 | purified LmPK, Kinase-Glo ATP luminescence, 1 h | Potency, µM (titrated, usually from 57.5 µM), for inactives: at the highest dose activity change, negative = inhibition, hits mostly inhibitors | actives 0.37% (n = 290,000) | AID 1721, 2009; also: potency is read from the fitted curve at half-maximal effect; % is scaled to controls: 0 for no effect and ±100 for the full control effect
Target sequence (Q27686 whole entry, looked up): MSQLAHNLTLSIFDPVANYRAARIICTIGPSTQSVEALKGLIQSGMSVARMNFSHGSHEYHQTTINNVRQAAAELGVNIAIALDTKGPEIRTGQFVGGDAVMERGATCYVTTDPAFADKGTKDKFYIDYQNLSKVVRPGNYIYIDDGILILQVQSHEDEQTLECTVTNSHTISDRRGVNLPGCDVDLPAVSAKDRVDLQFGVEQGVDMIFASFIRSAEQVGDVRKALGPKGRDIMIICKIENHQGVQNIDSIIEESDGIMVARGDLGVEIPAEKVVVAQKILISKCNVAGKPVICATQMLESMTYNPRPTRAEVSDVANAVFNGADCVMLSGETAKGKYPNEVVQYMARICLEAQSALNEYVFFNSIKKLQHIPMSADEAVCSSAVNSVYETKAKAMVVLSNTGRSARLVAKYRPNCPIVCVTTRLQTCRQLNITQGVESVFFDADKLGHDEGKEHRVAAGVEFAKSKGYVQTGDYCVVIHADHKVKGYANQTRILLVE
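Pyruvate kinase activity monitored as ATP production (luciferase luminescence). Conditions: 0.1 nM enzyme, 0.5 mM PEP, 0.1 mM ADP, 1 h, RT; normalized against uninhibited and no-enzyme wells.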
An asterisk follows results filed as active; ? = inconclusive; . = no result shown; ! = not confirmed by another sample; [ ] = remark or other dose. The list is not random: actives were taken first. Their share in the collection is about 22%. Unless noted, calls follow the shape of the dose curve; as a rule, active = well fitted inhibition curve with a large enough effect; inconclusive = small, poorly fitted or top-dose-only effect, or another doubt; inactive = no such curve, though single readings can be large or run the other way.

SMILES	Shiga toxin inh	Pf growth 48h	CHX counter	Pf growth 96h	LmPK inhibitor
O=C(Cc1cccc(C(F)(F)F)c1)N1CCCC1	2.7	24.3%	-7.1	39.3%	10.4%
Cc1sc2ncn(-n3c(C)ccc3C)c(=O)c2c1C	26.4	?	-0.7	?	2.1%
Cc1ccc(NC(=O)c2nc(S(=O)(=O)Cc3ccccc3)ncc2Cl)cc1	23.2	49.9%	12.4	25.3%	-3.7%
Cc1cc(C)n(-c2ncc(-c3ccccc3)nn2)n1	90.4*	.	57.2*	?	-3.7%
CN(C[C@H](CC1CCCCC1)N(C[C@H](Cc1ccccc1)N(CCc1ccccc1)N=O)N=O)N=O	-3.8	13.1µM*	-3.0	?	-1.8%
O=C(Nc1nc2c(s1)CCc1ccccc1-2)c1cccs1	93.8*	?	41.2*	?	5.4%
N/C(=N\N=C/c1ccc(F)cc1)N/N=C\c1ccc(F)cc1	21.9	0.738µM*	11.1*	?	1.6%
CC(C)NC(=S)N/N=C/c1ccc(N2CCOCC2)cc1	-7.0	18.7%	11.7	55.4%	-5.9%
CCOC(=O)N1CCN(C(=O)C(CC(C)C)NS(=O)(=O)c2ccc3c(c2)oc(=O)n3C)CC1 (stereo not drawn)	2.4	.	-4.1	10.4µM*	0.4%
O=C(NNC(=O)c1ccccc1C(=O)O)c1ccc(-c2ccccc2)cc1	27.5	5.5%	15.9	8.6%	-3.2%
COCCN=c1scc(-c2ccccc2)n1/N=C/c1c[nH]c2ccccc12	29.5	?	16.7*	?	7.8%
CC(C)(C)C(=O)Nc1c2c(nn1-c1ccccc1)CSC2	2.0	0.2%	14.3	-18.2%	-0.7%
CCCCCC(O)(c1ccccc1)C(CN1CCOCC1)c1ccccc1 (stereo not drawn)	-1.2	2.62µM*	-2.7	0.0%	-4.0%
C/C(=C\C(=O)c1ccc(Br)cc1)Nc1ccc(Cl)cc1	36.2*	64.4%	19.6	57.7%	3.9%
COc1ccc(OC)c2c1C(=O)C(Cl)=C(Cl)C2=O	12.9	-19.9%	15.2*	1.4%	-21.4%
N#Cc1c(N2CCCCC2)nc(N2CCCCC2)c2c1CCN(Cc1ccccc1)C2	-2.0	3.7µM*	-5.3	97.9%	-1.2%
CCOC(=O)c1cnc2ccc(OCC)cc2c1N(C)Cc1ccccc1	-4.6	?	-3.3	?	0.9%
CN(C)S(=O)(=O)c1cccc(C(=O)Nc2ccccc2N2CCCCC2)c1	-4.6	?	-3.6	?	-2.9%
CCOc1ccc(OCc2ccc(C(=O)N3CCc4ccccc4C3)o2)cc1	29.4	6.5%	18.2	0.0%	1.7%
Cc1ccc(C)c(Cn2c3ccccc3c3cnn(CC(=O)NCCCN4CCOCC4)c(=O)c32)c1	-10.6	13.1µM*	-4.8	?	4.0%
CCCc1nc(NCc2ccccc2)c(C#N)c2c1CCCC2	-1.3	6.57µM*	-2.2	?	-5.7%
Cc1ccc(OCCCn2cc(C#N)c3ccccc32)cc1	67.8*	55.6%	24.3*	96.2%	-0.5%
CN(C(=O)CCN1C(=O)c2ccccc2C1=O)c1ccccc1	-12.2	2.8%	2.6	13.9%	1.3%
O=[N+]([O-])c1ccc(CN2CCCCCC2)cc1	-4.1	0.0%	-1.0	?	2.9%
O=C(CCC(=O)c1ccccc1)NCCc1c[nH]c2ccccc12	-11.6	10.5%	-1.4	-10.4%	-4.0%
SMILES	Shiga toxin inh	Pf growth 48h	CHX counter	Pf growth 96h	LmPK inhibitor
CC(C)=Cc1oc2ccc([N+](=O)[O-])cc2c1N1CCOCC1	64.9*	?	20.8*	?	-1.8%
Cc1csc(N/N=C/c2ccccn2)n1	77.2	-41.2%	15.3	?	-22.0%[11.5 µM]
CCC(C(=O)OC)n1cnc2scc(-c3ccc(C)c(C)c3)c2c1=O (stereo not drawn)	.	13.1µM*	3.4	0.0%	-4.9%
C=CCSc1nc2sc(-c3ccccc3)cc2c(=O)n1N	-47.3	23.6%	0.8	40.2%	1.1%
O=C(Nc1ccccc1)Nc1ccc(Oc2cccnc2)nc1	39.3*	167.7%	41.8*	21.8%	-3.7%
COc1ccc(NC(=O)CSc2nc3ccccc3c(=O)n2CCCN2CCOCC2)c(OC)c1	1.5	?	-4.7	?	3.6%
COc1cccc(OC)c1-c1nn2c(-c3ccco3)nnc2s1	199.8*	-5.0%	56.4*	91.6%	-1.8%
CN(C)CCCN(C(=O)CCS(=O)(=O)c1ccccc1)c1nc2cc3c(cc2s1)OCO3	17.1	18.0%	9.9*	23.4%	-0.1%
CCCCN(C)C(=O)c1cccc(OC2CCN(CC(C)(C)C)CC2)c1	26.6	?	0.8	13.1µM*	-2.6%
O=C(COC(=O)COc1ccc(Br)cc1)NCc1ccccc1	.	-3.6%	.	29.6%	.
COc1ccc(C)cc1-n1nnnc1SCC(=O)N1CCC(C(=O)Nc2nccs2)CC1	-9.4	-59.8%	9.2	1.65µM*	5.6%
CCC1CCCCN1CCCNC(=O)c1ccc(N2CCCC2=O)cc1 (stereo not drawn)	1.2	-7.5%	0.9	7.1%	7.1%
Cc1cc2ccccc2n2c(SCC(=O)NCC3CCCO3)nnc12 (stereo not drawn)	-23.3	-6.1%	6.3	13.1%	0.2%
Cc1ccc(C)c(SCC(=O)NNC(=O)c2ccccc2)c1	-2.6	-14.5%	4.9	6.5%	3.6%
CCn1c(-c2ccc(N(C)C)cc2)nc2ccccc21	73.1	63.8%	23.1	?	-13.9%
Cc1cccc(-c2nnc(SC(C)C(=O)N3CCOCC3)o2)c1 (stereo not drawn)	-11.6	-17.4%	-1.2	?	-6.7%
COc1ccc(/C=C/C(=O)c2ccccc2O)cc1CN1CCOCC1	-16.9	.	-1.2	10.4µM*	1.8%
COc1ccc2c(CCNC(=O)Nc3ccccc3)c[nH]c2c1	-2.7	9.5%	3.5	?	2.1%
O=C(Cc1ccc(-c2ccccc2)cc1)Nc1ncccc1O	79.9*	75.1%	37.2*	68.7%	2.6%
COc1ccc(C(=O)N/N=C/c2cc3ccccc3[nH]c2=S)cc1	10.7	.	2.7	13.1µM*	11.9%
CCOc1ccc(CC(=O)Nc2ccc(-c3ccc4nnc(C)n4n3)cc2)cc1	-10.4	-14.4%	-2.2	-11.8%	-1.0%[11.5 µM]
O=C1CCCN2N=C(SCC(=O)Nc3ccc(OC(F)(F)F)cc3)SC2=N1	37.2	-17.4%	-2.9	11.7µM*	0.7%
Fc1cc2[nH]c(=S)[nH]c2c(Br)c1N1CCSCC1	46.9	-3.6%	9.2*	?	-7.2%
